# Assay results published in publication PMC11006913.
# Where a chain is given by its changes, count along the chain named.
# How the values were obtained:
# Assay in all cases: PBM; 200 nM protein, PBS
# Conditions in all cases: dsDNA, one strand shown
# HOXB4 [1] = molecular target: HOXB4 (Homo sapiens, UniProt P17483 148-234)
# VENTX [2] = molecular target: T1, VENTX (Homo sapiens, UniProt O95231 78-163, R121Q)
# T1 sequence: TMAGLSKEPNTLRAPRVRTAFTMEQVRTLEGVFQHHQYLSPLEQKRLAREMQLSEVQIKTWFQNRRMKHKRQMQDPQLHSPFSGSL
# HOXA4 [3] = molecular target: HOXA4 (Homo sapiens, UniProt Q00056 201-287, W262R)
# HOXA4 (Homo sapiens, UniProt Q00056 201-287, W262R), sequence (Q00056 201-287 W262R): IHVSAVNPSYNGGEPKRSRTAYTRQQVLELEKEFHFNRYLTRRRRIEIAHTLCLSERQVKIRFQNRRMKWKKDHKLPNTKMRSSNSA
# VENTX [4] = molecular target: T2, VENTX (Homo sapiens, UniProt O95231 78-163, Y115F)
# T2 sequence: T1 sequence with Y38F, Q44R
# HOXA4 [5] = molecular target: HOXA4 (Homo sapiens, UniProt Q00056 201-287, R217L)
# HOXA4 (Homo sapiens, UniProt Q00056 201-287, R217L), sequence (Q00056 201-287 R217L): as the sequence (Q00056 201-287 W262R) above, with R17L, R62W counted along it
# HOXB4 [6] = molecular target: HOXB4 (Homo sapiens, UniProt P17483 148-234, V174I)
# HOXB4 (Homo sapiens, UniProt P17483 148-234, V174I), sequence (P17483 148-234 V174I): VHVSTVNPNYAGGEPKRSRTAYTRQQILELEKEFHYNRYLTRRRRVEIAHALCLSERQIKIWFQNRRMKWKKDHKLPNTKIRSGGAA
# HOXA4 [7] = molecular target: HOXA4 (Homo sapiens, UniProt Q00056 201-287)
# HOXA4 (Homo sapiens, UniProt Q00056 201-287), sequence (Q00056 201-287): as the sequence (Q00056 201-287 W262R) above, with R62W counted along it
# HOXA4 [8] = molecular target: HOXA4 (Homo sapiens, UniProt Q00056 201-287, W262F)
# HOXA4 (Homo sapiens, UniProt Q00056 201-287, W262F), sequence (Q00056 201-287 W262F): as the sequence (Q00056 201-287 W262R) above, with R62F counted along it
# HOXA2 [9] = molecular target: HOXA2 (Homo sapiens, UniProt O43364 129-215, R185T)
# HOXA2 (Homo sapiens, UniProt O43364 129-215, R185T), sequence (O43364 129-215 R185T): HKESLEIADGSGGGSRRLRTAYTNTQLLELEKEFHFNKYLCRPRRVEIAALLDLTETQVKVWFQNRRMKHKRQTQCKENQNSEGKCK
# HOXA2 [10] = molecular target: HOXA2 (Homo sapiens, UniProt O43364 129-215, R185K)
# HOXA2 (Homo sapiens, UniProt O43364 129-215, R185K), sequence (O43364 129-215 R185K): as the sequence (O43364 129-215 R185T) above, with T57K counted along it
# VAX1 [11] = molecular target: VAX1 (Homo sapiens, UniProt Q5SQQ9 86-172)
# VAX1 (Homo sapiens, UniProt Q5SQQ9 86-172), sequence (Q5SQQ9 86-172): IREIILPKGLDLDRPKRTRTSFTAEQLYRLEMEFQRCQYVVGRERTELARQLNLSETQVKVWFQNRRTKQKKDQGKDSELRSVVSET
# VAX1 [12] = molecular target: VAX1 (Homo sapiens, UniProt Q5SQQ9 86-172, T142I)
# VAX1 (Homo sapiens, UniProt Q5SQQ9 86-172, T142I), sequence (Q5SQQ9 86-172 T142I): as the sequence (Q5SQQ9 86-172) above, with T57I counted along it
# HOXA2 [13] = molecular target: HOXA2 (Homo sapiens, UniProt O43364 129-215, Y150S)
# HOXA2 (Homo sapiens, UniProt O43364 129-215, Y150S), sequence (O43364 129-215 Y150S): as the sequence (O43364 129-215 R185T) above, with Y22S, T57R counted along it
# HOXA2 [14] = molecular target: HOXA2 (Homo sapiens, UniProt O43364 129-215)
# HOXA2 (Homo sapiens, UniProt O43364 129-215), sequence (O43364 129-215): as the sequence (O43364 129-215 R185T) above, with T57R counted along it
# VAX1 [15] = molecular target: VAX1 (Homo sapiens, UniProt Q5SQQ9 86-172, K157R)
# VAX1 (Homo sapiens, UniProt Q5SQQ9 86-172, K157R), sequence (Q5SQQ9 86-172 K157R): as the sequence (Q5SQQ9 86-172) above, with K72R counted along it
# HESX1 = HESX1 (Homo sapiens, UniProt Q9UBX0 95-180, F115L)
# HESX1, sequence (Q9UBX0 95-180 F115L): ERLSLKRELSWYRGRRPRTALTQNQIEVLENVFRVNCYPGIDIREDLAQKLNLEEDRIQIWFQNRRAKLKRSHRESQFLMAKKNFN
# HOXB4 (Homo sapiens, UniProt P17483 148-234), sequence (P17483 148-234): as the sequence (P17483 148-234 V174I) above, with I27V counted along it
Sequence,binding signal (HOXB4 [1]),binding signal (VENTX [2]),binding signal (HOXA4 [3]),binding signal (VENTX [4]),binding signal (HOXA4 [5]),binding signal (HOXB4 [6]),binding signal (HOXA4 [7]),binding signal (HOXA4 [8]),binding signal (HOXA2 [9]),binding signal (HOXA2 [10]),binding signal (VAX1 [11]),binding signal (VAX1 [12]),binding signal (HOXA2 [13]),binding signal (HOXA2 [14]),binding signal (VAX1 [15]),binding signal (HESX1)
CCATTAAG,"13 upbm affinity estimate (log intensity, higher = more binding, comparable within an allelic series)","11.8 upbm affinity estimate (log intensity, higher = more binding, comparable within an allelic series)","10.5 upbm affinity estimate (log intensity, higher = more binding, comparable within an allelic series)","11.5 upbm affinity estimate (log intensity, higher = more binding, comparable within an allelic series)","11.8 upbm affinity estimate (log intensity, higher = more binding, comparable within an allelic series)","13.6 upbm affinity estimate (log intensity, higher = more binding, comparable within an allelic series)","13.7 upbm affinity estimate (log intensity, higher = more binding, comparable within an allelic series)","11.3 upbm affinity estimate (log intensity, higher = more binding, comparable within an allelic series)",,,,,,,,
CCTCATTA,"13.1 upbm affinity estimate (log intensity, higher = more binding, comparable within an allelic series)","11.6 upbm affinity estimate (log intensity, higher = more binding, comparable within an allelic series)","10.5 upbm affinity estimate (log intensity, higher = more binding, comparable within an allelic series)","11.8 upbm affinity estimate (log intensity, higher = more binding, comparable within an allelic series)","12.1 upbm affinity estimate (log intensity, higher = more binding, comparable within an allelic series)","13.7 upbm affinity estimate (log intensity, higher = more binding, comparable within an allelic series)","13.8 upbm affinity estimate (log intensity, higher = more binding, comparable within an allelic series)","11.5 upbm affinity estimate (log intensity, higher = more binding, comparable within an allelic series)","13.1 upbm affinity estimate (log intensity, higher = more binding, comparable within an allelic series)","13.4 upbm affinity estimate (log intensity, higher = more binding, comparable within an allelic series)","13.6 upbm affinity estimate (log intensity, higher = more binding, comparable within an allelic series)","13.3 upbm affinity estimate (log intensity, higher = more binding, comparable within an allelic series)","10.7 upbm affinity estimate (log intensity, higher = more binding, comparable within an allelic series)","12.8 upbm affinity estimate (log intensity, higher = more binding, comparable within an allelic series)","13.4 upbm affinity estimate (log intensity, higher = more binding, comparable within an allelic series)",
GACCAGGC,"7.9 upbm affinity estimate (log intensity, higher = more binding, comparable within an allelic series)","8.15 upbm affinity estimate (log intensity, higher = more binding, comparable within an allelic series)",,"8.13 upbm affinity estimate (log intensity, higher = more binding, comparable within an allelic series)",,"7.99 upbm affinity estimate (log intensity, higher = more binding, comparable within an allelic series)",,,,,,,,,,
GCTAATGA,"13.3 upbm affinity estimate (log intensity, higher = more binding, comparable within an allelic series)","11.9 upbm affinity estimate (log intensity, higher = more binding, comparable within an allelic series)","10.5 upbm affinity estimate (log intensity, higher = more binding, comparable within an allelic series)","11.9 upbm affinity estimate (log intensity, higher = more binding, comparable within an allelic series)","12.1 upbm affinity estimate (log intensity, higher = more binding, comparable within an allelic series)","14 upbm affinity estimate (log intensity, higher = more binding, comparable within an allelic series)","13.9 upbm affinity estimate (log intensity, higher = more binding, comparable within an allelic series)","11.9 upbm affinity estimate (log intensity, higher = more binding, comparable within an allelic series)","13.1 upbm affinity estimate (log intensity, higher = more binding, comparable within an allelic series)","13.6 upbm affinity estimate (log intensity, higher = more binding, comparable within an allelic series)","13.5 upbm affinity estimate (log intensity, higher = more binding, comparable within an allelic series)","13.3 upbm affinity estimate (log intensity, higher = more binding, comparable within an allelic series)","10.8 upbm affinity estimate (log intensity, higher = more binding, comparable within an allelic series)","12.8 upbm affinity estimate (log intensity, higher = more binding, comparable within an allelic series)","13.4 upbm affinity estimate (log intensity, higher = more binding, comparable within an allelic series)",
ATCATTAG,"13.5 upbm affinity estimate (log intensity, higher = more binding, comparable within an allelic series)","11.7 upbm affinity estimate (log intensity, higher = more binding, comparable within an allelic series)","10.6 upbm affinity estimate (log intensity, higher = more binding, comparable within an allelic series)","11.8 upbm affinity estimate (log intensity, higher = more binding, comparable within an allelic series)","12.3 upbm affinity estimate (log intensity, higher = more binding, comparable within an allelic series)","14.2 upbm affinity estimate (log intensity, higher = more binding, comparable within an allelic series)","14.1 upbm affinity estimate (log intensity, higher = more binding, comparable within an allelic series)","12 upbm affinity estimate (log intensity, higher = more binding, comparable within an allelic series)","12.9 upbm affinity estimate (log intensity, higher = more binding, comparable within an allelic series)","13.6 upbm affinity estimate (log intensity, higher = more binding, comparable within an allelic series)","13.2 upbm affinity estimate (log intensity, higher = more binding, comparable within an allelic series)","13.1 upbm affinity estimate (log intensity, higher = more binding, comparable within an allelic series)","10.9 upbm affinity estimate (log intensity, higher = more binding, comparable within an allelic series)","12.7 upbm affinity estimate (log intensity, higher = more binding, comparable within an allelic series)","13.1 upbm affinity estimate (log intensity, higher = more binding, comparable within an allelic series)",
CGGTTCCC,"7.65 upbm affinity estimate (log intensity, higher = more binding, comparable within an allelic series)",,,,,"7.57 upbm affinity estimate (log intensity, higher = more binding, comparable within an allelic series)",,,,,,,,,,
TATTAATA,"12.7 upbm affinity estimate (log intensity, higher = more binding, comparable within an allelic series)",,,,,"13.3 upbm affinity estimate (log intensity, higher = more binding, comparable within an allelic series)",,,,,,,,,,"8.46 upbm affinity estimate (log intensity, higher = more binding, comparable within an allelic series)"
CGCCGCCG,"8.06 upbm affinity estimate (log intensity, higher = more binding, comparable within an allelic series)","8.02 upbm affinity estimate (log intensity, higher = more binding, comparable within an allelic series)",,"8.17 upbm affinity estimate (log intensity, higher = more binding, comparable within an allelic series)",,"7.89 upbm affinity estimate (log intensity, higher = more binding, comparable within an allelic series)",,,,,"7.38 upbm affinity estimate (log intensity, higher = more binding, comparable within an allelic series)","7.39 upbm affinity estimate (log intensity, higher = more binding, comparable within an allelic series)",,,"7.32 upbm affinity estimate (log intensity, higher = more binding, comparable within an allelic series)",
ATTAATCG,"13 upbm affinity estimate (log intensity, higher = more binding, comparable within an allelic series)","11.6 upbm affinity estimate (log intensity, higher = more binding, comparable within an allelic series)","10.5 upbm affinity estimate (log intensity, higher = more binding, comparable within an allelic series)","11.4 upbm affinity estimate (log intensity, higher = more binding, comparable within an allelic series)","11.9 upbm affinity estimate (log intensity, higher = more binding, comparable within an allelic series)","13.7 upbm affinity estimate (log intensity, higher = more binding, comparable within an allelic series)","13.6 upbm affinity estimate (log intensity, higher = more binding, comparable within an allelic series)","11.2 upbm affinity estimate (log intensity, higher = more binding, comparable within an allelic series)",,,,,,,,
AGTCATTA,"13.1 upbm affinity estimate (log intensity, higher = more binding, comparable within an allelic series)","11.7 upbm affinity estimate (log intensity, higher = more binding, comparable within an allelic series)","10.6 upbm affinity estimate (log intensity, higher = more binding, comparable within an allelic series)","11.7 upbm affinity estimate (log intensity, higher = more binding, comparable within an allelic series)","12.5 upbm affinity estimate (log intensity, higher = more binding, comparable within an allelic series)","13.7 upbm affinity estimate (log intensity, higher = more binding, comparable within an allelic series)","13.9 upbm affinity estimate (log intensity, higher = more binding, comparable within an allelic series)","12 upbm affinity estimate (log intensity, higher = more binding, comparable within an allelic series)","12.9 upbm affinity estimate (log intensity, higher = more binding, comparable within an allelic series)","13.5 upbm affinity estimate (log intensity, higher = more binding, comparable within an allelic series)","13.1 upbm affinity estimate (log intensity, higher = more binding, comparable within an allelic series)","13 upbm affinity estimate (log intensity, higher = more binding, comparable within an allelic series)","10.9 upbm affinity estimate (log intensity, higher = more binding, comparable within an allelic series)","12.7 upbm affinity estimate (log intensity, higher = more binding, comparable within an allelic series)","12.9 upbm affinity estimate (log intensity, higher = more binding, comparable within an allelic series)",
